Results taken from ChEMBL document CHEMBL1961873, “Compounds: GSK PKIS; Assays: Nanosyn kinase panel” (2012).

Biological target: Vascular endothelial growth factor receptor 2 (Homo sapiens) (UniProt P35968)
Details: at 0.1 µM

Sequence of Vascular endothelial growth factor receptor 2 (Homo sapiens) (P35968 whole entry): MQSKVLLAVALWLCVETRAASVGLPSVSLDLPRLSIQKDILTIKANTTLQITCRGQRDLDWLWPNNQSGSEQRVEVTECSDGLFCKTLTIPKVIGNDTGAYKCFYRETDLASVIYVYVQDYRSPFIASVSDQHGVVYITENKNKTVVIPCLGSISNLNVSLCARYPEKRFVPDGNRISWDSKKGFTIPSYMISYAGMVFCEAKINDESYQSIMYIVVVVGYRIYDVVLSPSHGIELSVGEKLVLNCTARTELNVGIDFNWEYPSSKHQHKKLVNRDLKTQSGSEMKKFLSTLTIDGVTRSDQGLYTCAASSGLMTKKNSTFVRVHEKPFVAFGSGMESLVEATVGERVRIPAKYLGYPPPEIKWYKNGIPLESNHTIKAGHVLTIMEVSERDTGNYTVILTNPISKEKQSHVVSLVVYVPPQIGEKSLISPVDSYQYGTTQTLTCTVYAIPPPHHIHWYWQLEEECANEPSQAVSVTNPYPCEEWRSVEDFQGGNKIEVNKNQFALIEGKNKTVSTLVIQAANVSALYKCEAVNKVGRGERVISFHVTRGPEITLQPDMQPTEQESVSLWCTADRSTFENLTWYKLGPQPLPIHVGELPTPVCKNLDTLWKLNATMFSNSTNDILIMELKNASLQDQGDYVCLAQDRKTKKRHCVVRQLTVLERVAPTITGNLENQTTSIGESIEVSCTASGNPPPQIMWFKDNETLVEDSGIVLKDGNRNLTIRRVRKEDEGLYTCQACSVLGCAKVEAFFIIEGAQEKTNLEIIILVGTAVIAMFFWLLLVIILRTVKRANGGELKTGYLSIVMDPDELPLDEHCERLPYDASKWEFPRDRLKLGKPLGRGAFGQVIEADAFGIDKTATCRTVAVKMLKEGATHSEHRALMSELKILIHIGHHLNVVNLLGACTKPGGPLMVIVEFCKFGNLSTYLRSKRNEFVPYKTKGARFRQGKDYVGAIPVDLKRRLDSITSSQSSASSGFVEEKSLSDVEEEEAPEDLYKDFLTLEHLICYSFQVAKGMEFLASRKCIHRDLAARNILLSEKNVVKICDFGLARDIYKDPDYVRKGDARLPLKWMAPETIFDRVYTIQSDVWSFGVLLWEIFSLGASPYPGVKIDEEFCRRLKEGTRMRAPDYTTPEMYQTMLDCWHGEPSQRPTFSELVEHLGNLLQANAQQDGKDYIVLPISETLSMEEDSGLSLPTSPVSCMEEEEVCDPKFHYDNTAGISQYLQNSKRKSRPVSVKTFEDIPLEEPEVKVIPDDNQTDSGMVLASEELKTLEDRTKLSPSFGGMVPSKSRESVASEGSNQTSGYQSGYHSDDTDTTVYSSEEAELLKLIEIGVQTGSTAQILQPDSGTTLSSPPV

Row | SMILES | inhibition
1 | COc1ccc(CNC(=O)c2ccc(-c3cc(-c4nnc(C)o4)ccc3C)cc2)cc1 | 5.17%
2 | Fc1ccc(-c2cc(-c3c[nH]nc3-c3ccccn3)ccn2)cc1 | 7.31%
3 | CS(=O)(=O)CCNCc1ccc(-c2ccc3ncnc(Nc4ccc(OCc5ccccc5)c(C(F)(F)F)c4)c3c2)o1 | 4.72%
4 | COc1ccc2c(-c3ccnc(Nc4cccc(OC(F)(F)F)c4)n3)cnn2n1 | 6.22%
5 | c1ccc(-c2nc3n(c2-c2ccc4c(c2)OCO4)CCC3)nc1 | 3.58%
6 | COc1ccc(-c2cc(-c3c[nH]nc3-c3ccccn3)ccn2)cc1 | 12.7%
7 | COc1ccc(-c2cc3c(N)ncnc3o2)cc1 | 0.19%
8 | FC(F)(F)c1cccc(-c2nn3ncccc3c2-c2ccnc(Nc3ccc4c(c3)OCCO4)n2)c1 | 12.6%
9 | N#Cc1c(NC(=O)CN2CCOCC2)sc2c1CCCC2 | 4.13%
10 | COC(=O)Nc1nc2ccc(Oc3ccc(NC(=O)Nc4cccc(Cl)c4)cc3)cc2[nH]1 | 32.4%
11 | CN1CCC(n2cnc(-c3ccc(F)cc3)c2-c2ccnc(Nc3ccccc3)n2)CC1 | 4.35%
12 | Clc1ccc(-c2nn3ncccc3c2-c2ccnc(Nc3ccccc3)n2)cc1 | 11.2%
13 | COc1ccc(-c2nn3ncccc3c2-c2ccnc(Nc3ccc4c(c3)OCCO4)n2)cc1 | 11.3%
14 | Nc1nc(-c2ccc(F)cc2)c(-c2ccc3ncccc3n2)s1 | 33.2%
15 | COc1ccc2[nH]c3c4[nH]c5ccc(OC)cc5c4c4c(c3c2c1)C(=O)NC4=O | 42.5%
16 | Cc1ccc(O)cc1Nc1ccnc2cc(-c3ccccn3)ccc12 | 78.6%
17 | NS(=O)(=O)c1ccc(N/N=C2\C(=O)Nc3ccc4ncccc4c32)cc1 | 61.6%

Row | SMILES | inhibition
18 | CCN1CCC(CC(=O)Nc2n[nH]c3nnc(-c4cccc(F)c4F)cc23)CC1 | 0.77%
19 | COc1cccc(-c2c[nH]c3c(N/N=C/c4ccncc4)ncnc23)c1 | 17.6%
20 | NC(=O)c1sc(-n2cnc3ccc(C(F)(F)F)cc32)cc1OCc1ccccc1Br | 6.34%
21 | CC(C)COC(=O)c1ccc2c(c1)/C(=C/Nc1ccc(S(N)(=O)=O)cc1)C(=O)N2 | 40.4%
22 | CCn1c(-c2nonc2N)nc2cnc(Oc3cccc(NC(=O)c4ccc(N(C)C)cc4)c3)cc21 | 2.18%
23 | Fc1cccc(COc2ccc(Nc3ncnc4sc(-c5ccco5)cc34)cc2Cl)c1 | 3.37%
24 | CC(=O)NCc1cccc(C#Cc2cncnc2Nc2ccc(OCc3cccc(F)c3)c(Cl)c2)c1 | 0.67%
25 | CS(=O)(=O)CCNCc1coc(-c2ccc3ncnc(Nc4ccc(OCc5ccccc5)cc4)c3c2)c1 | 4.63%
26 | Cc1ccc2c(-c3ccnc(Nc4ccccc4)n3)c(-c3ccc(F)cc3)nn2n1 | 21%
27 | O=S(=O)(CCNCc1ccc(-c2ccc3ncnc(Nc4ccc(OCc5cccc(F)c5)c(Cl)c4)c3c2)o1)c1ccccc1 | 5.96%
28 | CCNC(=O)O[C@H]1CN[C@H](C#Cc2cc3ncnc(Nc4ccc(OCc5cccc(F)c5)c(Cl)c4)c3s2)C1 | 6.2%
29 | c1ccc(COc2ccc(Nc3ncnc4ccc(-c5ccco5)cc34)cc2)cc1 | 0.23%
30 | COC(=O)c1sc(-n2cnc3cc(OC)c(OC)cc32)cc1OCc1ccccc1C(F)(F)F | 15.2%
31 | Cc1cccc2c1NC(=O)/C2=N\Nc1ccc(S(N)(=O)=O)cc1 | 1.56%
32 | CC(=O)Nc1cccc(C#Cc2cncnc2Nc2ccc(OCc3cccc(F)c3)c(Cl)c2)c1 | 9.03%
33 | CCn1c(-c2nonc2N)nc2ccccc21 | 3.69%

Biological target: Vascular endothelial growth factor receptor 2 (Homo sapiens) (UniProt P35968)
Details: at 1 µM

Row | SMILES | inhibition
34 | COc1ccc(CNC(=O)c2ccc(-c3cc(-c4nnc(C)o4)ccc3C)cc2)cc1 | 9.11%
35 | Fc1ccc(-c2cc(-c3c[nH]nc3-c3ccccn3)ccn2)cc1 | 22.2%
36 | CS(=O)(=O)CCNCc1ccc(-c2ccc3ncnc(Nc4ccc(OCc5ccccc5)c(C(F)(F)F)c4)c3c2)o1 | 5.31%
37 | COc1ccc2c(-c3ccnc(Nc4cccc(OC(F)(F)F)c4)n3)cnn2n1 | 14.8%
38 | c1ccc(-c2nc3n(c2-c2ccc4c(c2)OCO4)CCC3)nc1 | 11.7%
39 | COc1ccc(-c2cc(-c3c[nH]nc3-c3ccccn3)ccn2)cc1 | 48%
40 | COc1ccc(-c2cc3c(N)ncnc3o2)cc1 | 2.97%
41 | FC(F)(F)c1cccc(-c2nn3ncccc3c2-c2ccnc(Nc3ccc4c(c3)OCCO4)n2)c1 | 49.6%
42 | N#Cc1c(NC(=O)CN2CCOCC2)sc2c1CCCC2 | 6.56%
43 | COC(=O)Nc1nc2ccc(Oc3ccc(NC(=O)Nc4cccc(Cl)c4)cc3)cc2[nH]1 | 62.5%
44 | CN1CCC(n2cnc(-c3ccc(F)cc3)c2-c2ccnc(Nc3ccccc3)n2)CC1 | 12.4%
45 | Clc1ccc(-c2nn3ncccc3c2-c2ccnc(Nc3ccccc3)n2)cc1 | 42.1%
46 | COc1ccc(-c2nn3ncccc3c2-c2ccnc(Nc3ccc4c(c3)OCCO4)n2)cc1 | 64%
47 | Nc1nc(-c2ccc(F)cc2)c(-c2ccc3ncccc3n2)s1 | 71.1%
48 | COc1ccc2[nH]c3c4[nH]c5ccc(OC)cc5c4c4c(c3c2c1)C(=O)NC4=O | 68.3%
49 | Cc1ccc(O)cc1Nc1ccnc2cc(-c3ccccn3)ccc12 | 93.5%
50 | NS(=O)(=O)c1ccc(N/N=C2\C(=O)Nc3ccc4ncccc4c32)cc1 | 88.6%

Row | SMILES | inhibition
51 | CCN1CCC(CC(=O)Nc2n[nH]c3nnc(-c4cccc(F)c4F)cc23)CC1 | 4.46%
52 | COc1cccc(-c2c[nH]c3c(N/N=C/c4ccncc4)ncnc23)c1 | 61%
53 | NC(=O)c1sc(-n2cnc3ccc(C(F)(F)F)cc32)cc1OCc1ccccc1Br | 7.31%
54 | CC(C)COC(=O)c1ccc2c(c1)/C(=C/Nc1ccc(S(N)(=O)=O)cc1)C(=O)N2 | 71.5%
55 | CCn1c(-c2nonc2N)nc2cnc(Oc3cccc(NC(=O)c4ccc(N(C)C)cc4)c3)cc21 | 8.86%
56 | Fc1cccc(COc2ccc(Nc3ncnc4sc(-c5ccco5)cc34)cc2Cl)c1 | 10.4%
57 | CC(=O)NCc1cccc(C#Cc2cncnc2Nc2ccc(OCc3cccc(F)c3)c(Cl)c2)c1 | 8.91%
58 | CS(=O)(=O)CCNCc1coc(-c2ccc3ncnc(Nc4ccc(OCc5ccccc5)cc4)c3c2)c1 | 7.45%
59 | Cc1ccc2c(-c3ccnc(Nc4ccccc4)n3)c(-c3ccc(F)cc3)nn2n1 | 64%
60 | O=S(=O)(CCNCc1ccc(-c2ccc3ncnc(Nc4ccc(OCc5cccc(F)c5)c(Cl)c4)c3c2)o1)c1ccccc1 | 8.62%
61 | CCNC(=O)O[C@H]1CN[C@H](C#Cc2cc3ncnc(Nc4ccc(OCc5cccc(F)c5)c(Cl)c4)c3s2)C1 | 4.4%
62 | c1ccc(COc2ccc(Nc3ncnc4ccc(-c5ccco5)cc34)cc2)cc1 | -0.38%
63 | COC(=O)c1sc(-n2cnc3cc(OC)c(OC)cc32)cc1OCc1ccccc1C(F)(F)F | 49.6%
64 | Cc1cccc2c1NC(=O)/C2=N\Nc1ccc(S(N)(=O)=O)cc1 | 1.84%
65 | CC(=O)Nc1cccc(C#Cc2cncnc2Nc2ccc(OCc3cccc(F)c3)c(Cl)c2)c1 | 12.6%
66 | CCn1c(-c2nonc2N)nc2ccccc21 | 4.29%
